Experimental findings from PubChem BioAssay (Tox21) are described below.

Values joined by “and” are separate entries in the source; they are usually repeats but may differ in a detail not shown here. Equal values may be shown once. Results filed as inconclusive are left out. Where a call stands in place of a potency, no number is given. Active and inactive are the calls of the source. The call rests on the fitted dose curve.
Potency means the concentration at half of the fitted maximal effect.

This assay in a line: qHTS assay to identify small molecule agonists of the endoplasmic reticulum stress response signaling pathway - cell viability counter screen (AID 1159517). Further: nearly all actives have a fitted effect of over 50% in size. The conditions noted are these: ESRE-bla HeLa viability, CellTiter-Glo luminescence, 5 h; series mostly up to 61 µM. From the text:
U.S. Tox21 Program National Center for Advancing Translational Sciences [NCATS] NIH Chemical Genomics Center [NCGC] U.S. Environmental Protection Agency [EPA] National Institutes of Environmental Health Sciences [NIEHS] National Toxicology Program [NTP] U.S. Food and Drug Administration [FDA] Tox21 Assay Overview: Endoplasmic Reticulum (ER) plays an important role in cellular signaling, protein folding/maturation, stress response, lipid biosynthesis, calcium storage and release etc. Under stress conditions, proteins in ER misfold or unfold, and leading to the expression of ER stress responsive genes. ER stress has been associated with a variety of pathophysiological conditions such as cancer, inflammation, neurodegenerative diseases, diabetes, ischemic heart disease etc. To identify the compounds that induce ER stress response, an ER stress reporter cell line, CellSensor ESRE-bla HeLa (Life Technologies, Carlsbad, CA) containing a beta-lactamase reporter gene under control of the Endoplasmic reticulum Stress Response Element (ESRE) was used to screen Tox21 10K compound library. The cytotoxicity of the Tox21 compound library against the ESRE-bla HeLa cell line was tested in parallel by measuring cell viability using the CellTiter-Glo assay in the same wells.
Tox21 Assay Protocol Summary: ESRE-bla HeLa cells were dispensed at 1,500 cells/6 uL of assay medium per well into black wall/clear-bottom 1536-well plates using a Multidrop Combi (ThermoFisher Scientific, Waltham, MA) dispenser. After the assay plates were incubated at 37 C and 5% CO2 for an overnight, 23 nL of compounds dissolved in DMSO, positive controls or DMSO only was transferred to the assay plate by a Pintool station (Kalypsys, San Diego, CA). The assay plates were incubated at 37 C and 5% CO2 for 5 hr. One uL of LiveBLAzer B/G FRET substrate (Life Technologies) was added using a FRD (Flying Reagent Dispenser, Aurora Discovery, San Diego, CA) and the plates were incubated at room temperature for 2 hr. Fluorescence intensity (405 nm excitation, 460 nm and 530 nm emissions) was measured using an Envision plate reader (PerkinElmer, Shelton, CT). For cytotoxicity, 4 ul/well of CellTiter-Glo reagent was added into the assay plates using an FRD. After 30 min incubation at room temperature, the luminescence intensity was measured using a ViewLux plate reader (PerkinElmer).
(Quantitative high-throughput screening tests each substance at several concentrations.)
On to `Cn1cc(C2=C(c3cn(C4CCN(Cc5ccccn5)CC4)c4ccccc34)C(=O)NC2=O)c2ccccc21`, for which the Potency entry was “inactive”.
In the case of `ClC(Cl)=C(c1ccc(Cl)cc1)c1ccc(Cl)cc1`, the Potency is 54.9 µM (active).
The entry for `Cc1cc(C(F)(C(F)(F)F)C(F)(F)F)ccc1NC(=O)c1cccc(I)c1C(=O)NC(C)(C)CS(C)(=O)=O` is “inactive”.
Consider `C1CCC2CCCCC2C1` (stereo not given), for which the Potency entry was “inactive”.
`CC(C)(C)OO`: the Potency result was “inactive”.
Then `O=C(CCl)C(Cl)Cl`, with “inactive”; and `S=C(SSC(=S)N1CCCCC1)N1CCCCC1`, with “inactive”; and `O=C(CCl)Nc1ccccc1`, with “inactive”.
On to `O=C(O)COc1nc(Cl)c(Cl)cc1Cl`, for which the Potency result was “inactive”.
The figure for `COc1cccc2c1C(=O)c1c(O)c3c(c(O)c1C2=O)C[C@@](O)(C(=O)CO)CC3OC1CC(N2CCOC(OC)C2)C(O)C(C)O1` (stereo not given in full) is 0.952 µM (active); for `O=[N+]([O-])c1ccc2ccc3cccc4ccc1c2c34` it is “inactive”; for `C[C@]12CC[C@H]3[C@@H](CCC4=CC(=O)CC[C@@]43C)[C@@H]1CC[C@@H]2O` it is “inactive”.
The figure for `Clc1ccc(C(c2ccccc2Cl)C(Cl)(Cl)Cl)cc1` (stereo not given) is 43.9 µM (active); for `COc1ccc(N)cc1N` it is “inactive”; for `c1ccc(Nc2ccc3ccccc3c2)cc1` it is “inactive”.
With `CN(C)C(=S)S`, the Potency entry was “inactive”.
Take `Clc1ccc(COC(Cn2ccnc2)c2ccc(Cl)cc2Cl)cc1` (stereo not given): the Potency was 61.4 µM (active).
On to `Cc1cc(C)cc(OP(=O)(Oc2cc(C)cc(C)c2)Oc2cc(C)cc(C)c2)c1`, for which the Potency result was “inactive”.
`CN(C)CCc1c[nH]c2ccc(O)cc12`: the Potency entry is “inactive”.
For `CC(Cc1ccc(C(C)(C)C)cc1)CN1C[C@@H](C)O[C@@H](C)C1` (stereo not given in full), the Potency result was “inactive”.
`C[C@@H]1CC[C@@]2(OC1)O[C@H]1[C@@H](O)[C@H]3[C@@H]4CC[C@H]5C[C@@H](O[C@@H]6O[C@H](CO)[C@H](O[C@@H]7O[C@H](CO)[C@@H](O)[C@H](O[C@@H]8OC[C@@H](O)[C@H](O)[C@H]8O)[C@H]7O[C@@H]7O[C@H](CO)[C@@H](O)[C@H](O[C@@H]8O[C@H](CO)[C@@H](O)[C@H](O)[C@H]8O)[C@H]7O)[C@H](O)[C@H]6O)[C@H](O)C[C@]5(C)[C@H]4CC[C@]3(C)[C@H]1[C@@H]2C`: the Potency is 7.34 µM (active).
On to `Nc1ccc(Sc2ccc(N)cc2)cc1`, for which the Potency result is “inactive”.
For the compound `CCCOCC(=Nc1ccc(Cl)cc1C(F)(F)F)n1ccnc1`, the Potency is 34.6 µM (active).
The entry for `Nc1ccc(Cc2ccc(N)c(Cl)c2)cc1Cl` is “inactive”; for `O=C(O)C1C2CCC(O2)C1C(=O)O` (stereo not given) it is “inactive”; for `ClC1=C(Cl)C2(Cl)C3C(Cl)C(Cl)CC3C1(Cl)C2(Cl)Cl` (stereo not given) it is 49 µM (active).
Then `O=[N+]([O-])c1ccc(Oc2ccc(C(F)(F)F)cc2[N+](=O)[O-])cc1`, with “inactive”; and `O=c1[nH]c2ccccc2n1C1CCN(CCCC(c2ccc(F)cc2)c2ccc(F)cc2)CC1`, with 49 µM (active) and 23.9 µM (active); and `O=C(NC(=O)c1c(F)cccc1F)Nc1cc(Cl)c(OC(F)(F)C(F)F)c(Cl)c1`, with “inactive”.
The figure for `CC1(C)CN=C(NN=C(/C=C/c2ccc(C(F)(F)F)cc2)/C=C/c2ccc(C(F)(F)F)cc2)NC1` is 49 µM (active); for `O=C(O)c1cc[c]([Hg][Cl])cc1` it is “inactive”.
`O=[N+]([O-])c1c2ccccc2cc2ccccc12`: the Potency result was “inactive”.
The entry for `O=C(CCCN1CCC2(CC1)C(=O)NCN2c1ccccc1)c1ccc(F)cc1` is “inactive”; for `CCCN(CCC)CCc1c[nH]c2ccccc12` it is “inactive”.
As for `Oc1ccc2ccc3cccc4ccc1c2c34`, the Potency result was “inactive”.
Regarding `Nc1ccccc1C(=O)OC/C=C/c1ccccc1`, the Potency entry was “inactive”.
Then `FC(F)(F)c1cccc(C2=CCN(CCc3ccc4ccccc4c3)CC2)c1`, with “inactive”.
As to `COC(=O)N(C(=O)N1CO[C@@]2(C(=O)OC)Cc3cc(Cl)ccc3C2=N1)c1ccc(OC(F)(F)F)cc1`, the Potency result is “inactive”.
For the compound `O=[N+]([O-])O.O=[N+]([O-])O.[Cd]`, the Potency entry was “inactive”.
As for `CCCN(CC)CC1COC2(CCC(C(C)(C)C)CC2)O1` (stereo not given), the Potency result is “inactive”.
